Data as given in PubChem BioAssay (NCI).
The panel holds about 83,000 compounds, 20% with a hit somewhere; the sample as a whole holds those more often.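 Results are percent growth after 48 hours of single-concentration exposure. 100 means growth as in untreated cells, lower positive values show inhibition; negative values down to -100 show cell death.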 A number with no mark means an inactive call. Activity calls are given as the source filed them. The calls were made as follows: active = growth percent below 10; inactive = the rest.

Assays:
Assay in all cases: NCI-60 one-dose screen, 48 h (100 = growth as untreated, 0 = no growth, -100 = all killed)
Conditions in all cases: 10 µM unless noted
SK-MEL-2 melanoma = tested on: SK-MEL-2 melanoma
EKVX NSCLC = tested on: EKVX NSCLC
SN12C renal = tested on: SN12C renal
UO-31 renal = tested on: UO-31 renal
TK-10 renal = tested on: TK-10 renal
ACHN renal = tested on: ACHN renal
CAKI-1 renal = tested on: CAKI-1 renal
A498 renal = tested on: A498 renal
CCRF-CEM leukemia = tested on: CCRF-CEM leukemia
MOLT-4 leukemia = tested on: MOLT-4 leukemia

Compound | growth (SK-MEL-2 melanoma) | growth (EKVX NSCLC) | growth (SN12C renal) | growth (UO-31 renal) | growth (TK-10 renal) | growth (ACHN renal) | growth (CAKI-1 renal) | growth (A498 renal) | growth (CCRF-CEM leukemia) | growth (MOLT-4 leukemia)
Cc1nc(-c2ccccc2)sc1CC#N | 112% | 101% | 103% | 106% | 79.4% | 102% | 97.6% | 85.6% | 102% | 93.5%
CCCCCCCCN(CCCCCCCC)CC(O)c1ccc(Cl)c(C)c1Cl (stereo not given) | 123% | 99.4% | 84% | 45.1% | 94.6% | 74.7% | 72.5% | 70.7% | 78% | 91.4%
CC1(C)CC[C@]2(C(=O)OC(=O)[C@]34CCC(C)(C)C[C@@H]3C3=CC[C@@H]5[C@@]6(C)CCC(=O)C(C)(C)[C@@H]6CC[C@@]5(C)[C@]3(C)CC4)CC[C@]3(C)C(=CC[C@@H]4[C@@]5(C)CCC(=O)C(C)(C)[C@@H]5CC[C@]43C)[C@H]2C1 | 76.1% [100 µM] | 81.3% [100 µM] | 55.8% [100 µM] | 59.9% [100 µM] | 95.3% [100 µM] | 73.8% [100 µM] | 45.6% [100 µM] | 95.6% [100 µM] | 44.4% [100 µM] | 41.5% [100 µM]
CC(C)OC(=O)Nc1cc(F)c(F)cc1F | 95.4% | 94.1% | 102% | 86.1% | 96.3% | 101% | 97.1% | 93.6% | 103% | 103%
Cc1cc(NN=C(c2ccc(O)cc2)c2ccc(O)cc2)c([N+](=O)[O-])cc1[N+](=O)[O-] | 0.57% (active) | 14.9% | 74.2% | 6.74% (active) | 51.4% | 43.7% | 65.1% | 85.9% | 119% | 108%
CC(=O)n1cc(C=O)c2ccccc21 | 97.9% | 109% | 97.7% | 72% | 100% | 106% | 100% | 113% | 80.9% | 91%
O=C(N=c1n(-c2ccccc2)nc2n1CCN2C1=NCCN1C(=O)c1ccc(Cl)cc1)c1ccc(Cl)cc1 | 83.3% | 77.1% | 80.8% | 59.8% | 74.6% | 59.1% | 75.2% | 73.7% | 51.4% | 14.5%
C=C(C)[C@@H]1CC[C@]2(C(=O)O)CC[C@]3(C)[C@H](CC[C@@H]4[C@@]5(C)C/C(=C/c6ccco6)C(=O)C(C)(C)[C@@H]5CC[C@]43C)[C@@H]12 | -76% [100 µM] (active) | -63% [100 µM] (active) | -70.6% [100 µM] (active) | -95.4% [100 µM] (active) | -58.5% [100 µM] (active) | -89.8% [100 µM] (active) | -69.6% [100 µM] (active) | -58.5% [100 µM] (active) | 3.44% [100 µM] (active) | -8.01% [100 µM] (active)
Cc1nc(Cl)c2c(n1)N(C)c1ccc(Cl)cc1C(C)C2 (stereo not given) | 96.1% | 75% | 86.6% | 70.9% | 92.9% | 91.7% | 78.8% | 81.5% | 90.3% | 80.6%
COc1ccc2nc3cc(Cl)ccc3c(Nc3ccc(O)c(CN4CCCC4)c3)c2c1 | -57.6% (active) | 51.3% | 47.8% | -46.2% (active) | 10.2% | -38.9% (active) | 8.96% (active) | 62.3% | -6.84% (active) | 0.985% (active)
O=[N+]([O-])c1ccc(O)c(-c2nc3ccccc3s2)c1 | 99% | 83.6% | 64.9% | 43.5% | 82.4% | 85.6% | 73% | 42.6% | 77.3% | 65.3%
CCOC(=O)C(=Cc1ccccc1[N+](=O)[O-])C(=O)OCC | 12% | 68.6% | 24.5% | 41.5% | 22.1% | 16.9% | 24.1% | 122% | 2.19% (active) | 11.1%
COc1ccc2c(c1)C(C)Cc1c(ncnc1-n1cnc3ccccc31)N2C (stereo not given) | 44% | 40.4% | 24.5% | 46.9% | 63.7% | 50.1% | 27.6% | -0.234% (active) | 9.22% (active) | 17.8%
